Results taken from PubChem BioAssay AID1285 (Columbia University Molecular Screening Center, 2008).
Hit rate of the full screen: of about 190,000 compounds, about 1,600 (0.84%) were called active. The sample holds actives, similar compounds and a random draw of the others, so the mix is not that of the screen.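 The calls were made as follows: active = inhibition above a set limit, derived from the sample mean plus 3 SD (cut at about 45% in these data); inconclusive = one replicate passes the limit while the other fails; inactive = the rest.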

test: APP 5'UTR translational reporter suppression – APP 5'UTR luciferase, SH-SY5Y cells, primary screen (AID 1285); conditions: SH-SY5Y APP 5'UTR-luciferase reporter, luminescence; at 2 µM; stronger effect = higher value

inhibition, active:
N=c1c2c(-c3ccccc3)c(-c3ccccc3)n(Cc3ccccc3)c2ncn1CCCO 77.3%, O=C(Nc1ccccc1)c1ccc2c(c1)OCO2 58.8%, COc1ccc(NC(=O)/C(Cl)=C(/Cl)S(=O)Cc2ccc(C)cc2)cn1 (stereo unspecified) 91.7%, COc1ccc(Nc2cc(C)nc(-n3nc(C)cc3C)n2)cc1 92.8%, COc1ccccc1C1C2=C(COC2=O)Nc2cc3c(cc21)OCO3 (stereo unspecified) 94.5%, CCC(C)(C)c1ccc(Oc2ccc(NC(=O)COC(=O)C3=COCCO3)cc2)cc1 45.6%, O=C(O)COc1ccc(-c2nccc(-c3cccs3)n2)cc1 69%, CCOc1cc(C(=O)N2CCc3cc(OC)c(OC)cc3C2)ccc1OC(F)F 94.6%, Cc1nn(C)cc1/C=N/NC(=O)c1sc2ccccc2c1Cl 55.6%, Nc1nonc1-n1nnc(C(=O)N/N=C/c2cc(Br)ccc2O)c1CSC1=NCCS1 54.3%, CCCC1=Nc2cc(C(=O)NCc3ccco3)ccc2Sc2ccccc21 90.1%, Cc1cc(-c2n[nH]c(=S)n2/N=C/C(Br)=C/c2ccccc2)n[nH]1 83.5%, COc1cccc(/C=N/Nc2cc(C)nc(-c3ccccc3O)n2)c1O 67.5%, COc1cccc(/C=N/Nc2ncc(C(F)(F)F)cc2Cl)c1O 80.5%, COc1ccc(Cc2nnc(N/N=C/c3ccccc3O)[nH]c2=O)cc1OC 85.9%, CCN(CC)c1ccc(NC(=O)c2ccc(Cl)nc2)cc1 66.1%, O=c1cc(-c2ccccc2)[nH]c2cc(F)ccc12 89.6%, CCn1c(CNC(=O)c2ccc(OC)c(OC)c2)nnc1SCC(=O)Nc1ccccc1 45.9%, CCOC(=O)c1c(C)[nH]c2c1-c1ccccc1C(=O)C2=O 95.9%, O=C1/C(=C\c2cccnc2)CN(Cc2ccccc2)C/C1=C\c1cccnc1 97.1%

inhibition, inactive:
CCOC(=O)C(NC(=O)CC(C)C)(Nc1sc2c(c1C(N)=O)CCCC2)C(F)(F)F (stereo unspecified) 5.1%, O=C(NCCCN1CCOCC1)c1ccc([N+](=O)[O-])cc1[N+](=O)[O-] -18.1%, C=CCn1c(SCC(=O)Nc2nc3ccccc3s2)nnc1-c1ccccc1O 0.7%, CCCOC(=O)c1[nH]c2c(c1C)C(=O)CC(c1cc(OC)c(OC)c(OC)c1)C2 (stereo unspecified) -2.1%, CCOc1ccc(Br)cc1S(=O)(=O)Nc1cccc(S(=O)(=O)N(CC)CC)c1 -7%, O=C(COC(=O)c1cc(S(=O)(=O)N2CCCCC2)ccc1Cl)NCc1ccco1 5%, COC(=O)c1cc2c(ccn2C)n1C -10.6%, CN(NC(=O)c1ccccc1)c1nc2ccccc2nc1C(F)(F)F -3.6%, COc1cc2c(cc1OC)CN(C(=O)c1ccc(S(=O)(=O)N3CCCCCC3)cc1)CC2 -6.7%, O=C(CCc1n[nH]c(=O)[nH]c1=O)N/N=C/c1ccc(Br)o1 -6.1%, COc1ccc(NC(=O)CCNS(=O)(=O)c2ccc3c(c2)c(=O)n(C)c(=O)n3C)cc1OC 17.6%, O=C(CSc1nnc(-c2cccnc2)n1CCc1ccccc1)NCc1ccccc1 4.7%, CCCC(=O)Nc1nc2ccc(NC(=O)c3cccnc3)cc2s1 4.1%, Cc1nn(C)c(C)c1S(=O)(=O)N1CCC(CO)(Cc2ccc(Cl)cc2)CC1 26.8%, C/C(=N\N)c1c(-c2ccccc2)c2cc(Br)ccc2[nH]c1=O -3.6%, C/C(Cn1nnc2ccccc21)=N\OC(=O)c1cc(F)c(F)cc1Cl -4.6%, CCOc1cc(NC(=O)CCl)c(OCC)cc1NC(C)=O 5.3%, COc1ccccc1/C=N\Nc1cc(C)nc(-n2nc(C)cc2C)n1 3.2%, CN(Cc1ccc2nsnc2c1)Cc1nc(Cc2cccc(F)c2)no1 -3.3%, Cc1ccc(C2CC(=O)NC(SCC(=O)OCc3ccccc3)=C2C#N)o1 (stereo unspecified) 18%, CN1CCCN(C(=O)C2CCCCC2)CC1 4.4%, O=C(OCC(=O)c1cccs1)C1=COCCO1 -41.7%, COc1ccc(O)c(C(=O)c2cnc3c(c2)c(-c2ccc(F)cc2)c(C#N)c(=O)n3C)c1 -3.8%, CCN(CC)S(=O)(=O)c1ccc(Cl)c(NC(=O)c2ccncc2)c1 17.9%, N=C1/C(=C/c2cccn2-c2cccc([N+](=O)[O-])c2)C(=O)N=C2SC=CN12 17.8%, Cc1ccc(S(=O)(=O)C2C(=O)NC3(C)CC2c2ccccc2O3)cc1 (stereo unspecified) -1.5%, CCOc1ncccc1C(=O)OCC(=O)NC1CC1 17%, COCCNC(=O)c1ccc(-n2c(SCc3cccnc3)nc3ccccc3c2=O)cc1 -4.3%, Cc1cc(C2=NNC(=Nc3ccc(S(=O)(=O)N4CCOCC4)cc3)SC2)c(C)n1CC1CCCO1 (stereo unspecified) -30.6%, Cc1ccc(-n2[nH]c(C)c(/C=N/NC(=O)c3cccc([N+](=O)[O-])c3)c2=O)cc1C -33.1%, Nc1ccc(Oc2ccc(Cl)cc2)cc1 11.4%, C=CCN1C2CCCC1CC(NC(=S)Nc1cccc(OC)c1)C2 (stereo unspecified) -2.4%, CC(=O)Nc1cccc([N+](=O)[O-])c1 -68.1%, N=c1c2c(-c3ccccc3)c(-c3ccccc3)oc2ncn1Cc1ccco1 -10.8%, C=CCOC(=O)C1=C(C)NC(SCC(=O)OCC)=C(C#N)C1c1ccc(C)cc1 (stereo unspecified) -6.5%, Cc1cnc(NC(=O)CSc2nnc(-c3ccc(Cl)cc3Cl)n2N)s1 -0.1%, Cc1ccc2c(c1)C(O)(CC(=O)c1cccc(-n3cccc3)c1)C(=O)N2 (stereo unspecified) -4.6%, COc1cc2c(cc1OC)CN(C(=O)c1cc(=O)c3ccccc3o1)CC2 13.7%, CCN(CC)C(=O)N(CC)Cc1ccccc1 -8.7%, O=C(COc1ccc(NC(=O)c2ccccc2[N+](=O)[O-])cc1)c1ccc(F)cc1 -3.2%, Cc1c(Cl)c([N+](=O)[O-])nn1CCCC(=O)Nc1cc(Cl)ccc1Cl -6.1%, Oc1ccc(/C=N/N(Cc2ccccc2)c2ccccc2)cc1 -13.4%, CCO/C=C1\C(=O)N(c2ccc(OCC)cc2)C(=O)c2ccccc21 -6.3%, Cc1ccc(CCN2CC(C(=O)O)CC2=O)cc1 (stereo unspecified) -6.2%, Cc1cc(C(C)(C)C)cc(S(=O)(=O)Nc2ccc(C(=O)O)cc2)c1C 2.7%, Nc1nonc1-c1nc2ccccc2n1CCC(=O)O -2%, COc1ccc(N2C(=O)CC(SC(C)C)C2=O)cc1 (stereo unspecified) -20.2%, CCOC(=O)c1ccc(N2C(=O)CC(N3CCN(C(=O)c4ccccc4)CC3)C2=O)cc1 (stereo unspecified) -5.3%, O=C(CSc1ncn[nH]1)Nc1nsc(-c2ccccc2)n1 -2.5%, COc1ccc(CC(=O)NC(C)CCc2ccccc2)cc1 (stereo unspecified) 18.8%, Cc1cc(C)n(CC(O)CN(c2ccccc2)S(=O)(=O)c2ccc3ccccc3c2)n1 (stereo unspecified) 1.9%, COc1cccc(/C(C)=N/Nc2ncc(Cl)cc2Cl)c1 -24.9%, Cc1cccc(N2CCN(c3ccc(C(N)=O)cc3[N+](=O)[O-])CC2)c1C -15.7%, CN1CCC(OC(=O)COc2ccc(Cl)cc2Cl)CC1 -5.1%, COc1ccccc1CNC(=O)COc1ccc(C)nc1[N+](=O)[O-] -13.3%, Cc1ccc(C(C)C)cc1OCCN1CCCC1 -3.6%, COc1cccc(CC(=O)N2CCCC(CCC(=O)N3CCN(c4ccccn4)CC3)C2)c1 (stereo unspecified) -8.5%, Cc1ccc(S(=O)(=O)N(CC(=O)NN=C2CCN(C)CC2)c2ccc(F)cc2)cc1 -21%, C/C(CCc1ccccc1)=N\NC(=O)c1ccc(CN2CCOCC2)cc1 -5.3%, CC1(C)CC(=O)C(N=Nc2ccc(S(=O)(=O)N3CCCCCC3)cc2)=C(O)C1 9.4%, CC(C)CC(=O)NC(=S)Nc1ccc(F)cc1F -8.3%, Cc1ccc(-c2cc(=O)c3ccc(F)cc3[nH]2)cc1 -29.4%, O=Cc1cn(Cc2ccccc2)nc1-c1cccnc1 -9.8%, CCOC(=O)CSc1ncc(-c2cccc(Cl)c2)cn1 -2.7%, O=c1c2c(nc3cc(-c4cccc(Cl)c4)[nH]n13)CCCC2 -158%, Cc1nnc(-c2ccc(Oc3ccc(C)c(C)c3)c([N+](=O)[O-])c2)o1 11.5%, Cc1cc(C)n(-c2cc(Oc3ccccc3)ncn2)n1 -14.1%, Cc1ccc(-c2nn(-c3ccccc3)cc2/C=N/NC(=O)c2ccc3c(c2)OCO3)cc1 4.8%, CCOC(=O)c1c(C)[nH]c(C2=NNC(=NC(C)COC)SC2)c1C (stereo unspecified) -102%, Cc1ccsc1C(=O)N/N=C/c1ccc([N+](=O)[O-])cc1 -37.2%, COC(=O)CSc1ncnc2c1cnn2-c1ccc(C)cc1C -3.9%, Cc1cc(N2CCOCC2)nc2ccc(NC(=S)N3CCN(Cc4ccccc4)CC3)cc12 -3.7%, OCCC1CN(Cc2cccc(O)c2)CCN1CCc1ccccc1 (stereo unspecified) 1%, COc1ccc(CCNC(=O)CC2SC(=Nc3cc(C)cc(C)c3)NC2=O)cc1OC (stereo unspecified) 2.9%, Cc1cccc(CSc2ccc(-c3cccs3)nn2)c1 -24.9%, CCOC(=O)c1cnc(-n2nc(C)cc2C)nc1-n1nc(C)cc1C 6%, COc1ccc(OCC(=O)NNC(=O)c2cccc(C)c2)cc1 -16.1%, CN(C(=O)CSc1nnc(N)s1)c1c(N)n(Cc2ccccc2)c(=O)[nH]c1=O -12.7%, CCOC(=O)c1cnc(-n2nc(C)cc2C)nc1Nc1cccc(C(C)=O)c1 -11.9%, COc1ccc(/C=N/Nc2nc3ccccc3c(=O)[nH]2)cc1 -92.9%, Cc1ccc(S(=O)(=O)N(C)c2ccc(OCC(=O)NC3=NCCS3)cc2)cc1 -2.9%, O=C(Nc1ccc2c(c1)OCO2)c1sc2cc(Cl)ccc2c1Cl -85%, CCOc1ccc(C2C(C(=O)NC)=C(C)Nc3nc4ccccc4n32)cc1OC (stereo unspecified) 11.5%, CCOc1cccc(-c2nnc3sc(COc4ccc(OC)cc4)nn23)c1 -2.3%, COc1ccc(NC(=O)COC(=O)CNC(=O)C2CCCCC2)cc1 -10.5%, Oc1c(CN2CCN(c3ccc(F)cc3)CC2)cc(Cl)c2cccnc12 8.7%
